# Measured values reported in PubChem BioAssay (NCATS).
# Inconclusive results are not listed. Where a call stands in place of a potency, no number is given. Calls of active or inactive are those of the source. Calls follow the shape of the dose curve; as a rule, active = well fitted curve in the direction sought with a large enough effect; inconclusive = small, poorly fitted or top-dose-only effect, or another doubt; inactive = no such curve, though single readings can be large; an effect the other way counts as inactive or inconclusive.
# Key:
# [1] = qHTS of pediatric cancer cell lines to identify multiple opportunities for drug repurposing: Primary screen for SK-N-MC cells (AID 1347093); also: potency is read from the fitted curve at half-maximal effect
# Method in brief: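 Metabolically active cells were quantified by ATP-dependent luminescence (CellTiter-Glo, 15 min at room temperature) following 48 h treatment. Cells had been plated at 500-1,000 per well and settled for 5 h beforehand.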
# [2] = qHTS of pediatric cancer cell lines to identify multiple opportunities for drug repurposing: Primary screen for NB-EBc1 cells (AID 1347095); also: potency is read from the fitted curve at half-maximal effect
# Method in brief: (§1)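 Following a 5-hour attachment period, cells at 500-1,000/well received compounds and were cultured for 48 hours. CellTiter-Glo was added and luminescence read to estimate viable, metabolically active cells.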
# [3] = qHTS of pediatric cancer cell lines to identify multiple opportunities for drug repurposing: Primary screen for SK-N-SH cells (AID 1347098); also: nearly all actives have a fitted effect of over 65% in size; also: potency is read from the fitted curve at half-maximal effect
# Method in brief: (§2)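 Cells (500-1,000/well) rested 5 h, then received compounds for 48 h; metabolically active cells were measured by CellTiter-Glo luminescence. Final concentrations spanned up to 46 µM (MIPE, 11-point) or 0.59 nM-46 µM (NPC, 8-point) in primary screens, 11-point in follow-ups.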
# [4] = qHTS of pediatric cancer cell lines to identify multiple opportunities for drug repurposing: Primary screen for NB1643 cells (AID 1347099); also: nearly all actives have a fitted effect of over 50% in size; also: potency is read from the fitted curve at half-maximal effect
# Method in brief: as §1
# [5] = qHTS of pediatric cancer cell lines to identify multiple opportunities for drug repurposing: Primary screen for LAN-5 cells (AID 1347100); also: potency is read from the fitted curve at half-maximal effect
# Method in brief: as §2
# [6] = qHTS of pediatric cancer cell lines to identify multiple opportunities for drug repurposing: Primary screen for U-2 OS cells (AID 1347096); also: nearly all actives have a fitted effect of over 50% in size
# Method in brief: as §2
# [7] = qHTS of pediatric cancer cell lines to identify multiple opportunities for drug repurposing: Primary screen for BT-37 cells (AID 1347094); also: series mostly up to about 57 µM
# Method in brief: as §1
# [8] = qHTS of pediatric cancer cell lines to identify multiple opportunities for drug repurposing: Primary screen for Saos-2 cells (AID 1347097); also: nearly all actives have a fitted effect of over 40% in size; also: potency is read from the fitted curve at half-maximal effect
# Method in brief: as §1
Structure (SMILES),Potency [1],Potency [2],Potency [3],Potency [4],Potency [5],Potency [6],Potency [7],Potency [8]
NC(=O)[C@@H](CCC(F)(F)F)N(Cc1ccc(-c2ncon2)cc1F)S(=O)(=O)c1ccc(Cl)cc1,23.5 µM (active),inactive,inactive,23.5 µM (active),inactive,–,–,–
Cc1ccn(-c2ccc(-c3ncco3)cc2)c(=O)c1-c1ccc2nc(N)ncc2c1,3.32 µM (active),inactive,–,inactive,inactive,inactive,–,–
CS(=O)(=O)N(Cc1ccco1)CC(O)Cn1c2ccccc2c2ccccc21 (centres undefined),–,inactive,inactive,–,inactive,–,inactive,–
CC(C)[C@H](CO)Nc1nc(Nc2ccc(C(=O)O)c(Cl)c2)c2ncn(C(C)C)c2n1,–,23.5 µM (active),–,–,–,inactive,–,18.7 µM (active)
CC/C(=C(\c1ccccc1)c1ccc(OCCN(C)C)cc1)c1ccccc1,16.8 µM (active),–,24.4 µM (active),–,–,–,–,21.1 µM (active)
O=C1NC(=O)C(=Cc2ccc(-c3ccc(F)cc3)o2)S1,–,–,–,18.7 µM (active),inactive,inactive,–,–
COC[C@@H](c1ccc(C(F)(F)F)cc1)N1CCN(C2(C)CCN(C(=O)c3c(C)ncnc3C)CC2)C[C@H]1C,3.32 µM (active),inactive,5.41 µM (active),18.7 µM (active),–,–,inactive,inactive
Oc1ccc(C2CCN(c3ccnc4ccccc34)CC2)cc1O,–,23.5 µM (active),–,–,18.7 µM (active),–,–,inactive
C[C@]12CCC3c4ccc(O)cc4CCC3C1CCC2=O (some centres undefined),inactive,inactive,inactive,–,inactive,inactive,inactive,–
COc1cc(N2CCC(N3CCN(C)CC3)CC2)ccc1Nc1ncc(Cl)c(Nc2ccccc2S(=O)(=O)C(C)C)n1,0.001 µM (active),–,4.82 µM (active),–,0.001 µM (active),inactive,inactive,–
COc1cc2c(cc1OC)CN(CCc1ccc(NC(=O)c3cc(OC)c(OC)cc3NC(=O)c3cnc4ccccc4c3)cc1)CC2,10.5 µM (active),inactive,19.2 µM (active),14.8 µM (active),–,inactive,–,–
Clc1ccc(Cn2c(CN3CCCC3)nc3ccccc32)cc1,inactive,inactive,–,inactive,inactive,–,–,–
COc1ccc(Cc2ccc(NC(N)=O)cc2)cc1-c1cccc(Cl)c1,18.7 µM (active),inactive,–,16.6 µM (active),–,–,–,inactive
O=C(Nc1cccc(Br)c1)c1cccc(S(=O)(=O)N2CCCCCC2)c1,–,–,–,–,–,inactive,–,16.6 µM (active)
Cc1ccc([C@@H]2O[C@H](CO)[C@@H](O)[C@H](O)[C@@H]2O)cc1Cc1ccc(-c2ccc(F)cc2)s1,–,inactive,–,–,inactive,–,–,14.8 µM (active)
CC[C@@H]1C=C(C)C[C@H](C)C[C@H](OC)[C@H]2O[C@@](O)(C(=O)C(=O)N3CCCC[C@@H]3C(=O)O[C@H](C(C)=C[C@@H]3CC[C@H](Cl)[C@H](OC)C3)[C@H](C)[C@@H](O)CC1=O)[C@H](C)C[C@H]2OC,11.8 µM (active),–,inactive,–,11.8 µM (active),inactive,–,9.35 µM (active)
COc1ccc2c3c1OC1C[C@@H](O)C=C[C@@]31CCN(C)C2 (some centres undefined),–,–,–,–,inactive,inactive,inactive,inactive
C[C@@H]1CCN(C(=O)CC#N)C[C@H]1N(C)c1ncnc2[nH]ccc12,inactive,inactive,–,–,inactive,inactive,inactive,inactive
CC=CCC=CCCC(=O)[C@H]1O[C@@H]1C(N)=O,–,–,inactive,–,–,–,inactive,18.7 µM (active)
